# MCF10A rereplic = inducers of DNA re-replication in MCF 10A breast cells. MCF 10A DNA re-replication, Hoechst nuclear intensity, 48 h. Potency, µM (series often up to 46.1 µM), for inactives: at the highest dose activity, positive = re-replication, usual class: activators. 350,000 compounds, 2.9% hits. AID 624296; further: potency means the concentration at half of the fitted maximal effect; % of control where 0% means no effect; nearly all actives have a fitted effect of over 50% in size
# IL-1B inflam inh = blocks inflammasome-driven IL-1 beta release. activity change, % at 57.5 µM. 360,000 compounds, 4.7% hits. THP-1 LPS/ATP IL-1B secretion, AlphaLISA, 16 h; hits give low values; in the data active means activity change below about -50%; inconclusive means mostly about -30% to -49%; further: on the % scale 0 is the no-effect control and ±100 the full control effect
#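 THP-1 cells pretreated 1 hr with compounds (up to 57.5 uM final), then stimulated with LPS (250 ng/mL final) plus ATP (1.25 mM final); secreted IL-1B measured by AlphaLISA after 16 hr, decreased signal indicating inhibition.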
# SW480 rereplic = inducers of DNA re-replication in SW480 colon cancer cells | SW480 DNA re-replication, Hoechst DNA content imaging, 48 h | 340,000 compounds, 1.8% hits | Potency, µM (doses to about 46.1 µM), without a hit: at the top dose re-replication activation, most hits filed as activators; further: potency means the concentration at half of the fitted maximal effect; % of control where 0% means no effect; nearly all actives have a fitted effect of over 55% in size
#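 DNA re-replication was detected as more nuclei of elevated Hoechst intensity after 48 hr exposure to compound (23 nL pinned per well of 250 cells).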
# Gal4-VP16 FLuc = Gal4-VP16 reporter inhibition counter-screen; Drosophila S2 Gal4-VP16 UAS-luciferase, luminescence, 20 h; Potency, µM (titrated, usually from 53.6 µM), for inactives: at the top dose activity, negative = inhibition, hits mostly inhibitors; 310,000 compounds, 3.5% hits; AID 2546;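 further: Gal4-VP16 expression switched on by copper sulfate through the metallothionein promoter; potency means the concentration at half of the fitted maximal effect; on the % scale 0 is the no-effect control and ±100 the full control effect; nearly all actives have a fitted effect of over 50% in size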
# RORg inh = blocks mouse ROR gamma transcriptional activity; P51450; Drosophila S2 Gal4-RORgamma UAS-luciferase reporter, 20 h; Potency, µM (doses to about 53.6 µM), for the others: at the highest dose activity change, negative = inhibition, usual class: inhibitors; 310,000 compounds, 5.4% hits; AID 2551; further: potency means the concentration at half of the fitted maximal effect; on the % scale 0 is the no-effect control and ±100 the full control effect; nearly all actives have a fitted effect of over 60% in size
# Target sequence (P51450 whole entry, looked up, the tested form may be a part): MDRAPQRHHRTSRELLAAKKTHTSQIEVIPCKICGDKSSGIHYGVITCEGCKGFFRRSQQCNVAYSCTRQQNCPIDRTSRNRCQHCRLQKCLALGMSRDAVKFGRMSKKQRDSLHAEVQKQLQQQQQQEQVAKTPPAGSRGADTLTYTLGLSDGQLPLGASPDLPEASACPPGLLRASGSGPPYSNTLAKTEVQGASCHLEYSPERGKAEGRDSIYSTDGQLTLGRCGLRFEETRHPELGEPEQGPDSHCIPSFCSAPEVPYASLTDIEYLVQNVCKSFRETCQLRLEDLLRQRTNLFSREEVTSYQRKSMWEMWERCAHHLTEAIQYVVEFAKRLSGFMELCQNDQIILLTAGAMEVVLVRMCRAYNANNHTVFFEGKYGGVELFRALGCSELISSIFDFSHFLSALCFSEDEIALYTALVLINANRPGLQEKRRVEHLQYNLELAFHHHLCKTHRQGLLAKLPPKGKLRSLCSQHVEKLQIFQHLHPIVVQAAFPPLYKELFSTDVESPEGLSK
#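 ROR gamma transcriptional activity was tracked as Gal4-UAS luciferase output in stably transfected Drosophila Schneider cells, with compound added 1 hr before 700 uM copper sulfate induction and a 20 hr ambient-temperature incubation.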
# * hit, by the source's call; ? = inconclusive; . = no result shown; [ ] = another dose, or the depositor's remark. Compounds with a hit are over-represented: about 11% of the library has one in this group of screens. Unless noted, the call rests on the fitted dose curve; in most records, active means well fitted curve in the direction sought with a large enough effect; inconclusive means small, poorly fitted or top-dose-only effect, or another doubt; inactive means no such curve, though single readings can be large; an effect the other way counts as inactive or inconclusive.
SMILES,MCF10A rereplic,IL-1B inflam inh,SW480 rereplic,Gal4-VP16 FLuc,RORg inh
Cc1ccccc1C(=O)Nc1nc(-c2cccnc2)cs1,0.2%,55.6,23.8%,1.5%,0.7%
NC1=NC(=O)/C(=C\c2ccc(-c3ccc(Cl)cc3)o2)S1,7.31µM*,55.4,?,-10.7%,-29.1%
CCN(CC(=O)NCc1cccs1)C(=O)COc1cccc(C(F)(F)F)c1,3.6%,11.4,-14.0%,.,.
CCOC(=O)CN(C)C(=O)CCc1nnc(-c2ccsc2)o1,-1.2%,23.1,-0.5%,?,14.1µM*
O=C(N/N=C\c1cc(Br)ccc1O)c1ccc(S(=O)(=O)N2CCCCC2)cc1,-4.4%,91.3,3.8%,3.98µM*,3.55µM*
CC(C)c1ccc(C2/C(=C(/O)c3ccc(F)cc3)C(=O)C(=O)N2CCCN2CCOCC2)cc1 (stereo unspecified),-1.8%,2.3,-0.1%,-8.7%,-2.5%
CCOc1ccc(C(=O)NC(=S)Nc2ccccc2OC)cc1[N+](=O)[O-],9.1%,-12.6,0.9%,?,7.08µM*
OC1(C#Cc2c(-c3ccsc3)oc3ccc(N4CCOCC4)cc23)CCCCC1,?,0.0,?,.,.
CCOc1cc(/C=N/NC(=O)c2nnn(-c3nonc3N)c2C)ccc1OCc1ccc(C)cc1,.,13.7,.,.,.
Cc1ccc(S(=O)(=O)Nc2ccccc2-c2ccccc2)cc1,1.3µM*,30.7,0.82µM*,-1.7%,-30.1%
Cc1cccc2cc3c(N)c(C(=O)N4CCOCC4)sc3nc12,4.11µM*,-55.3*,3.55µM*,-3.4%,-33.4%
CCN(CC)S(=O)(=O)c1cc(NC(=O)c2ccc3c(c2)NC(=O)C(C)S3)ccc1C (stereo unspecified),27.9%,-57.9*,7.8%,.,.
O=C(NCc1cccnc1)c1ccccc1NS(=O)(=O)c1ccc(Br)cc1,-0.8%,19.2,9.2%,.,.
Cc1ccccc1OCC(=O)Nc1ccc2c(c1)OCCO2,0.4%,0.0,0.5%,-4.1%,-19.7%
CCC(C)[C@H]1CNCCN1CCc1cc(C(F)(F)F)cc(C(F)(F)F)c1 (stereo partly specified),-10.4%,-66.1*,-0.3%,.,.
CCOC(=O)Cc1csc(NC(=S)NC(=O)c2ccc(C)cc2)n1,-2.0%,-4.4,-16.2%,8.91µM*,5.01µM*
Cc1ccc(-c2csc(NC(=O)c3ccco3)n2)cc1C,?,-25.7,-1.3%,-6.8%,32.2%
O=C(N/N=C/c1ccc(O)cc1)c1cc(-c2ccccc2)nc2ccccc12,?,25.7,23.2%,27.9%,-21.3%
O=C(Cc1ccc(-c2ccccc2)cc1)NCc1cccnc1,11.6µM*,12.3,23.1µM*,3.7%,29.4%
CN(CC(=O)Nc1ccccc1C(F)(F)F)CC(=O)N1CCCCCC1,2.6%,2.7,0.8%,.,.
O=C(c1cc(C2CC2)on1)N1CCCC(N2CCN(c3cccc(C(F)(F)F)c3)CC2)C1 (stereo unspecified),6.6%,-58.2*,?,-10.2%,0.0%
CCCCS/C(=C(/C#N)C(N)=O)c1cc2c([nH]1)CCCC2,?,-66.2*,?,2.5%,17.7%
COc1cccc(C(=O)Nc2nc(-c3ccncc3)cs2)c1,-3.0%,0.0,-11.6%,-7.3%,0.3%
CC(=O)Oc1ccc(/C=C/c2nc3ccccc3c(=O)o2)cc1,0.8%,17.4,1.4%,?,-42.7%
COc1cc2c(cc1OC)C(C)N(C(=O)Nc1ccccc1)CC2 (stereo unspecified),?,39.9,5.17µM*,-2.0%,-13.8%
SMILES,MCF10A rereplic,IL-1B inflam inh,SW480 rereplic,Gal4-VP16 FLuc,RORg inh
Cc1ccccc1C(=O)N1CCC[C@H]1C(=O)N1CCC[C@H]1C(=O)NCc1ccccn1,.,26.1,.,.,.
Oc1cc2ccccc2cc1-c1n[nH]c(=S)n1Cc1ccco1,?,-4.0,-14.4%,-3.9%,12.6µM*
Cc1[nH]c2ccccc2c1C=NNC(=O)c1cc(-c2cccnc2)nc2ccccc12,?,21.5,-14.7%,.,.
Cc1ccc(O)c(NC(=S)NC(=O)CC(C)C)c1,7.5%,?,-5.9%,?,?
COc1cc2c(c(OC)c1OC)-c1ccc(OC)c(=O)cc1[C@H](NC(C)=O)CC2,.,.,.,-5.3%,-42.7%
O=C(C1CCC(=O)N(C2CCCC2)C1)N1CCN(Cc2cccc(F)c2)CC1 (stereo unspecified),0.6%,-9.6,3.1%,13.2%,24.6%
Cc1ccc(CNC(=O)/C=C/[C@H]2O[C@@H](n3cc(C)c(=O)[nH]c3=O)C[C@@H]2O)o1,.,-1.5,.,.,.
COc1ccc([C@H]2CC(=O)C=C(c3ccc(C)cc3)C2)cc1OC,13.3%,-12.6,10.2%,.,.
Cc1cccc(-c2cc3nc(C)c(C)c(NCCCn4ccnc4)n3n2)c1,?,.,?,-5.9%,2.4%
COc1ccc2c(c1)C1NC(=S)NC(C)(O2)C1C(=O)Nc1ccc(C)cc1C (stereo unspecified),-8.6%,-56.4*,8.3%,3.8%,-20.3%
O=S(=O)(Nc1cccc2cccnc12)c1ccc2ccccc2c1,.,.,.,0.631µM*,5.62µM*
CCC(C)[C@H](NC(=O)[C@@H]1Cc2c([nH]c3ccccc23)C2c3ccccc3C(=O)N21)C(=O)NCC1CCCO1 (stereo partly specified),3.0%,-20.4,2.7%,-7.1%,32.9%
OC[C@@H]1CN(Cc2ccc3c(c2)OCO3)C[C@H](n2cnc3c(NC4CCCC4)ncnc32)O1,.,-71.9*,.,.,.
O=c1cccc2c1c1cc[nH]c3ccc(=O)n2c31,?,-71.8*,-0.3%,.,.
Cc1cc(C(=O)NCCN2CCN(c3cccc(Cl)c3)CC2)n(-c2ccccc2)n1,25.9µM*,15.3,8.2µM*,-6.7%,-1.4%
Cc1cc(C)n(-c2nc3ccccc3c(=O)n2OCC(=O)Nc2c(C)cccc2C)n1,?,-1.4,1.6%,?,11.2µM*
CC(=O)Nc1ccc(S(=O)(=O)NCCC(=O)OCC(=O)c2cc(C)ccc2C)cc1,-0.1%,-15.2,-3.7%,.,.
N#Cc1ccccc1S(=O)(=O)N1CCN(CC(=O)Nc2ccccc2C(=O)NC2CC2)CC1,1.9%,21.3,-13.8%,.,.
CCOC(=O)CN(c1cc([N+](=O)[O-])ccc1OC)S(C)(=O)=O,-4.1%,-60.4*,-6.5%,?,-17.3%
CC(C)C[C@H](NC(=O)c1[nH]cnc1C(=O)Nc1ccc(CNC(=O)OC(C)(C)C)cc1)C(=O)OCc1ccccc1,18.4µM*,-1.7,9.5%,?,5.62µM*
CN(C)CCNc1ccc2nnn3c4ccc(O)cc4c(=O)c1c23,7.0%,-53.2*,9.0%,.,.
CC(C)CC1c2[nH]c3ccccc3c2CCN1CCCn1cccn1 (stereo unspecified),?,-19.0,-93.9%,5.0%,22.5%
Cc1cccc(NC(=O)CSc2nc(C3CC3)nc3ccccc23)c1,?,-26.3,15.0%,4.5%,-29.9%
O=C(Oc1cccc2cccnc12)c1cccc(-n2cnnn2)c1,-2.2%,0.9,-5.2%,-5.5%,-11.6%
COc1ccc(/C=C(\C#N)C(=O)OCC(=O)NCc2ccccc2OC)cc1,-1.2%,9.4,-42.0%,.,.

# Screening data (PubChem BioAssay)
